Assay results reported in PubChem BioAssay.
For some assays here: Measured potencies and affinities stand elsewhere. Activity calls are given as the source filed them.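 Rule for the calls, unless noted: active = compound raising the membrane signal above positive-control mean plus 3 SD in both repeats, and a primary screen hit; inactive = the rest.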

Assays:
[1] = test system: TRPC4 beta (transient receptor potential cation channel C4), mouse; experiment: activators of mouse TRPC4 channel, confirmation, cell-based, Fluo4 calcium, HEK293 TRPC4beta/mu-opioid, duplicates, 10 µM (AID 2426;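 active = fluorescence ratio normalized to control raised more than 50% in primary screen plus both repeat runs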;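 for activation: percent rise of integrated ratio over buffer wells lacking compound which define 0%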); settings: Fluo4 calcium fluorescence, at 10 µM; active compounds read high
[2] = test system: transient receptor potential cation channel C4 beta (TRPC4), mouse; experiment: activators of mouse TRPC4 channel, confirmation, cell-based, second round, Fluo4, HEK293 TRPC4beta/mu-opioid, 1 µM (AID 2461;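 active = primary screen active and over 50% activation in each of two duplicate runs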;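 for activation: 0% = wells without test compound as baseline of integrated fluorescence ratio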); settings: Fluo4 calcium fluorescence, at 1 µM; active compounds read high
[3] = test system: TRPC4 (transient receptor potential cation channel C4 beta), mouse; experiment: positive allosteric modulators of mouse TRPC4, confirmation, cell-based, second round, Fluo-4, HEK293 TRPC4beta/mu-opioid, 1 µM (AID 2554;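 active = primary screen hit whose fluorescence ratio, in both repeats, exceeds the weak agonist control mean by 3 SD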); settings: DAMGO EC20, Fluo-4 calcium flux, at 1 µM; active compounds read high
[4] = test system: TRPC4 beta (transient receptor potential cation channel C4), mouse; experiment: positive allosteric modulators of mouse TRPC4, confirmation, cell-based, Fluo-4, HEK293 TRPC4beta/mu-opioid (AID 2555;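 active = primary screen hit whose calcium fluorescence ratio, in both repeats, exceeds the weak agonist control mean by 3 SD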); settings: DAMGO EC20, Fluo-4 calcium flux, at 10 µM; active compounds read high
[5] = target: Short transient receptor potential channel 4 (Mus musculus) (UniProt Q9QUQ5); experiment: inhibitors of mouse TRPC4 channel, confirmation, cell-based, Fluo4, HEK293 TRPC4beta/mu-opioid (AID 2636;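 active = calcium signal cut by more than 3 SD below the full-agonist control yet still positive, in both repeats and the earlier primary screen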); settings: DAMGO, Fluo4 calcium flux, at 10 µM; active compounds read high
Short transient receptor potential channel 4 (Mus musculus), sequence (Q9QUQ5 whole entry, looked up): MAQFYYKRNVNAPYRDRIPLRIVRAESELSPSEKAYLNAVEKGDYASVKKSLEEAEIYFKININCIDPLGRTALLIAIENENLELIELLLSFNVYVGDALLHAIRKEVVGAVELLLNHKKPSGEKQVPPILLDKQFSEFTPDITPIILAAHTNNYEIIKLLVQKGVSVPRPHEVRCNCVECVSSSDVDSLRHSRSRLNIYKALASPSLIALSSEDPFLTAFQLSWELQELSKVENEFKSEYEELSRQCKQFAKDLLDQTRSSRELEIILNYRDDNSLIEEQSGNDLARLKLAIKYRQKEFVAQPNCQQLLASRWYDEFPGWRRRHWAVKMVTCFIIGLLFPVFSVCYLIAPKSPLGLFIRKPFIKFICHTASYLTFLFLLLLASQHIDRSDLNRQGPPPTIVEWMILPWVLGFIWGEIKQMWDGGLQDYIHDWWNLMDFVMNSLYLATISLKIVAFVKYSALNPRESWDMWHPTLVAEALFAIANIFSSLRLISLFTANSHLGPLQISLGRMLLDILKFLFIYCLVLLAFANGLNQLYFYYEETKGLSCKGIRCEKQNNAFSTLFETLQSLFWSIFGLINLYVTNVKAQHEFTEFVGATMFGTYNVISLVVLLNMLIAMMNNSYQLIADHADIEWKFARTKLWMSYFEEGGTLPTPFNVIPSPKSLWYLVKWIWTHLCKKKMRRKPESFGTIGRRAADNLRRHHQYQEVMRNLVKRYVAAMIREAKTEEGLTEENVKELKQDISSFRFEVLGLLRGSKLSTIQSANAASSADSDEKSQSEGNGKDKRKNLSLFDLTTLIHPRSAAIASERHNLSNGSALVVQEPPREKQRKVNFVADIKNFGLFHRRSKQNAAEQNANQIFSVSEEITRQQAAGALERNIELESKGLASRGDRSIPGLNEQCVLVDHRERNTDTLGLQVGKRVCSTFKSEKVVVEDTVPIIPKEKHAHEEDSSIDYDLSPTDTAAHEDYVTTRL

[6] = target: Short transient receptor potential channel 4 (Mus musculus) (UniProt Q9QUQ5); experiment: inhibitors of mouse TRPC4 channel, confirmation, cell-based, second round, Fluo4, HEK293 TRPC4beta/mu-opioid, 1 µM (AID 2637;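 active = calcium signal ratio cut to more than 3 SD under the fully stimulated control mean yet still positive, in both repeats and the primary screen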); settings: Fluo4 calcium flux, DAMGO, at 1 µM; active compounds read high
[7] = target: Short transient receptor potential channel 4 (Mus musculus) (UniProt Q9QUQ5); experiment: TRPC4 positive allosteric modulators, dose response, cell-based, HEK293 TRPC4/mu-opioid, Fluo-4 calcium, EC20 DAMGO (AID 434941;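 active = earlier screen potentiator hit that boosts the TRPC4 ion channel at some dose, with a dose response; inactive = no potentiation, no dose response, or not a prior hit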;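 note: calcium entry triggered by an EC20 dose of DAMGO at the co-expressed mu-opioid receptor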)
[8] = target: Short transient receptor potential channel 4 (Mus musculus) (UniProt Q9QUQ5); experiment: mouse TRPC4 channel inhibitors, dose response, cell-based, HEK293 TRPC4/mu-opioid, Fluo-4 calcium (AID 434942;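 active = primary screen inhibitor hit that blocks the TRPC4 channel at some tested dose, yielding a dose curve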)
[9] = target: Short transient receptor potential channel 6 (Mus musculus) (UniProt Q61143); experiment: inhibition of mouse TRPC6 channel, confirmation, selectivity assay for TRPC4 inhibitor project, cell-based, HEK293, membrane potential dye, duplicate (AID 434948;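 active = active in primary screen and both duplicates, each dropping signal beyond three positive-control SD with fluorescence still positive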); settings: HEK293 TRPC6, membrane potential dye fluorescence, at 10 µM, stimulated with maximal-effect acetylcholine; active compounds read high
Short transient receptor potential channel 6 (Mus musculus), sequence (Q61143 whole entry, looked up): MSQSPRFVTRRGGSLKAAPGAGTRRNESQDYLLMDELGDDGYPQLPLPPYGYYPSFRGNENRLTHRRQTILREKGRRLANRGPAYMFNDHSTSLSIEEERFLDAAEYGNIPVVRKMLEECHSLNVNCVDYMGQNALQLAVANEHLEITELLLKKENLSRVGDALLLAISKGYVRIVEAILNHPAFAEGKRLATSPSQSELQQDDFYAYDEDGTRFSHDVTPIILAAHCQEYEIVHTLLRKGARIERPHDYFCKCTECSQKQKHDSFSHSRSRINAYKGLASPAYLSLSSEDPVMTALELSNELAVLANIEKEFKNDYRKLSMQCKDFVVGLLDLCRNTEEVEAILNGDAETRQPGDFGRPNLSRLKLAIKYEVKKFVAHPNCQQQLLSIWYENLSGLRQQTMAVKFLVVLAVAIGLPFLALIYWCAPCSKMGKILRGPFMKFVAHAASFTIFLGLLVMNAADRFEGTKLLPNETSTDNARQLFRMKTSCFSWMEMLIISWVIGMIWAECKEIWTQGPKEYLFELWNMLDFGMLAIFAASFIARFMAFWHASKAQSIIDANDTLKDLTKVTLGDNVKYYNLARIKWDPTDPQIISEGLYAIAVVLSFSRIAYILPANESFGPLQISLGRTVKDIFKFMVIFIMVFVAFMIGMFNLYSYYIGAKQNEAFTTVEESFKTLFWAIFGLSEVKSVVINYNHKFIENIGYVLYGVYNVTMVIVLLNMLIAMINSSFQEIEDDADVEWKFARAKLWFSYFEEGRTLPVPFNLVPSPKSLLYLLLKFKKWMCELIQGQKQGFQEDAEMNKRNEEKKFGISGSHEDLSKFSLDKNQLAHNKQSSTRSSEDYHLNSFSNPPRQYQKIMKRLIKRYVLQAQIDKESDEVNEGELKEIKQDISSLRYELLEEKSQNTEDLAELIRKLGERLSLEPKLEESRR

[10] = target: Short transient receptor potential channel 6 (Mus musculus) (UniProt Q61143); experiment: activation of mouse TRPC6 channel, confirmation, selectivity assay for TRPC4 activator project, cell-based, HEK293, membrane potential dye, duplicate (AID 434950;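 active = membrane potential signal rise above negative control mean plus 3 SD in both duplicates, also active in the earlier TRPC4 screen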;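 for activation: 0% = buffer only wells and 100% = acetylcholine maximal-effect wells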); settings: HEK293 TRPC6, membrane potential fluorescence, at 10 µM; active compounds read high
[11] = target: Short transient receptor potential channel 6 (Mus musculus) (UniProt Q61143); experiment: TRPC6 potentiation by TRPC4 potentiator hits, confirmation, selectivity assay for TRPC4 potentiator project, HEK293 cells, membrane potential dye, duplicate (AID 434952); settings: HEK293 TRPC6, membrane potential dye fluorescence, at 10 µM, maximal acetylcholine added after compound; active compounds read high
[12] = target: Short transient receptor potential channel 4 (Mus musculus) (UniProt Q9QUQ5); experiment: calcium flux activators in TRPC4/5HT1a cells, counter-screen for TRPC4 activator project, cell-based, second counter screen, HEK293 TRPC4/5HT1a, Fluo-4 (AID 434977;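 active = calcium signal rise above buffer-control mean plus 5 SD in both duplicates, and also a hit in the primary screen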;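 for activation: plate controls were assay buffer for no effect and maximal serotonin response for full effect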); settings: Fluo-4 calcium flux, at 10 µM; active compounds read high
[13] = calcium flux inhibitors in TRPC4/5HT1a cells, confirmation, counter-screen for TRPC4 inhibitor project, cell-based, second counter screen, HEK293 TRPC4/5HT1a, Fluo-4 (AID 434978;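 active = primary screen active whose calcium signal fell more than 3 SD beyond the full-serotonin control mean in both duplicate plates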;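 note: serotonin given first at submaximal then at maximal dose after compound preincubation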); settings: Fluo-4 calcium flux, at 10 µM, serotonin added to trigger calcium flux; active compounds read high
[14] = test system: TRPC4 (mouse), co-expressed with 5HT1a in HEK293; experiment: calcium flux potentiators in TRPC4/5HT1a cells, confirmation, counter-screen for TRPC4 potentiator project, cell-based, second counter screen, HEK293 TRPC4/5HT1a, Fluo-4 (AID 434979;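 active = signal rise over 3 SD above mean of control wells given weak agonist, in both repeats and first screen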); settings: Fluo-4 calcium flux, at 10 µM, serotonin added at its EC20 dose; active compounds read high
[15] = calcium flux activation in mu-opioid HEK293 cells, confirmation, counter-screen for TRPC4 activator project, cell-based, HEK293 mu-opioid receptor line (AID 449723;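 active = hit in primary screen, with calcium signal over 5 SD above buffer well mean in both duplicates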;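 note: counter screen cells carry the mu-opioid receptor alone and lack TRPC4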); settings: Fluo-4 calcium fluorescence, at 10 µM; active compounds read high
[16] = calcium flux enhancement in mu-opioid HEK293 cells, confirmation, counter-screen for TRPC4 allosteric potentiator project, cell-based, HEK293 mu-opioid receptor line (AID 449724;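 active = calcium signal rise more than 3 SD above the low-dose agonist control mean, in both duplicate plates and the primary screen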); settings: Fluo-4 calcium flux, at 10 µM, compound added before EC20 DAMGO stimulus; active compounds read high

Measured: activation

CCn1cc(CNCc2cn(-c3ccccc3C)nc2-c2ccc(OC)c(F)c2)cn1
active: [1] 163% | [2] 74%
inactive: [3] | [4] | [5] | [6] | [7] | [8] | [9] | [10] | [11] | [12] | [13] | [14] | [15] | [16]

S=C(NCCc1ccccn1)NC1CCCCC1
inactive: [2] | [3] | [4] | [5] | [6] | [7] | [8] | [9] | [11] | [13] | [14] | [15] | [16]
active: [1] 97% | [10] 24.5% | [12] 28.1%

CCOC(=O)C1(CCOC)CCN(Cc2ccccc2-c2ccco2)CC1
inactive: [2] | [3] | [4] | [5] | [6] | [7] | [8] | [9] | [11] | [12] | [13] | [14] | [15] | [16]
active: [1] 60% | [10] 68.5%

COc1ccc(C(CCNCc2ccc(N(C)C)cc2)c2ccccc2)cc1 (configuration not stated)
active: [1] 165% | [12] 26.5%
inactive: [2] | [3] | [4] | [5] | [6] | [7] | [8] | [9] | [10] | [11] | [13] | [14] | [15] | [16]

O=C(COc1cc(Cl)c(Cl)cc1Cl)NCCc1ccccn1
inactive: [2] | [3] | [4] | [5] | [6] | [7] | [8] | [9] | [11] | [13] | [14] | [15] | [16]
active: [1] 60% | [10] 53.5% | [12] 12.5%

COc1ccc(-c2nn(-c3ccccc3C)cc2CNC(C)c2cn(C)nc2C)cc1F (configuration not stated)
inactive: [3] | [4] | [5] | [6] | [7] | [8] | [9] | [11] | [12] | [13] | [14] | [15] | [16]
active: [1] 206% | [2] 74% | [10] 31%

Cc1ccc(-c2nn(-c3cccc(F)c3)cc2CNCc2cccnc2)o1
inactive: [2] | [3] | [4] | [5] | [6] | [7] | [8] | [9] | [10] | [11] | [12] | [13] | [14] | [15] | [16]
active: [1] 100%

CC(=O)n1cc([C@H]2C=C(C(=O)NCc3ccccc3)O[C@@H](OCc3ccc(CO)cc3)C2)c2ccccc21
inactive: [1] | [2] | [3] | [4] | [5] | [6] | [7] | [8] | [9] | [10] | [11] | [12] | [13] | [14] | [15] | [16]

O=C1c2ccccc2S(=O)(=O)c2cc(C(=O)N(c3ccccn3)c3ccccn3)ccc21
inactive: [2] | [3] | [4] | [5] | [6] | [7] | [8] | [9] | [10] | [11] | [13] | [14] | [16]
active: [1] 107% | [12] 99.8% | [15] 25.6%

CN(CCc1ccccn1)C(=O)CC1C(=O)NCCN1Cc1cccc(F)c1 (configuration not stated)
inactive: [2] | [3] | [4] | [5] | [6] | [7] | [8] | [9] | [10] | [11] | [13] | [14] | [15] | [16]
active: [1] 214% | [12] 60.9%

CCCN(CCC(=O)Nc1cc(OC)cc(OC)c1)CC1CC1
active: [1] 180% | [2] 69% | [10] 49% | [12] 54.9%
inactive: [3] | [4] | [5] | [6] | [7] | [8] | [9] | [11] | [13] | [14] | [15] | [16]

COc1ccccc1N1CCN(C(c2cccs2)C(C)NC(=O)c2ccco2)CC1 (configuration not stated)
active: [1] 73% | [10] 32%
inactive: [2] | [3] | [4] | [5] | [6] | [7] | [8] | [9] | [11] | [12] | [13] | [14] | [15] | [16]

COc1ccc(C(CNC(=O)/C=C/c2c(Cl)nc3ccccn23)N(C)C)cc1 (configuration not stated)
inactive: [3] | [4] | [5] | [6] | [7] | [8] | [9] | [11] | [13] | [14] | [15] | [16]
active: [1] 268% | [2] 153% | [10] 41% | [12] 7.37%

CC(CN1CCCC(C(N)=O)C1)c1ccccc1 (configuration not stated)
active: [1] 147% | [2] 65% | [10] 30.5% | [12] 42%
inactive: [3] | [4] | [5] | [6] | [7] | [8] | [9] | [11] | [13] | [14] | [15] | [16]

Fc1ccc(-c2nn(-c3ccccc3)cc2CNCc2ccccc2)cc1
inactive: [1] | [2] | [3] | [4] | [5] | [6] | [7] | [8] | [9] | [10] | [11] | [12] | [13] | [14] | [15] | [16]

Nc1c(C(=O)c2ccccc2)sc2nsc(SCCN3CCCC3)c12
active: [1] 89% | [10] 410% | [12] 93% | [15] 84.3%
inactive: [2] | [3] | [4] | [5] | [6] | [7] | [8] | [9] | [11] | [13] | [14] | [16]

Cc1ccc2[nH]c3c(N4CCc5ccccc5C4)ncnc3c2c1
inactive: [1] | [2] | [3] | [4] | [5] | [6] | [7] | [8] | [9] | [10] | [11] | [12] | [13] | [14] | [15] | [16]
